# Compound activity as filed in PubChem.
# Sfp inh – inhibitors of Bacillus subtilis Sfp phosphopantetheinyl transferase; Biochemical Sfp PPTase activity, qHTS; Potency, µM, inactives show largest response in the series, negative = inhibition, usual class: inhibitors; 3.5% of 310,000 active; Q9F4F7;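 note: the enzyme is Sfp with the accession as filed and its product quenches rhodamine fluorescence; potency is the fitted concentration of half-maximal effect; 0% = enzyme reaction without inhibitor and -100% = no enzyme wells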
#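 Step 1, compound plus 15 nM Sfp-PPTase, 15 min, room temperature. Step 2, add rhodamine-CoA (5 uM) and BHQ-2-YbbR (12.5 uM). Step 3, read 525/598 nm fluorescence at 0 and 30 min.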
# JMJD2E inh – JMJD2E (human) inhibition | B2RXH2 | JMJD2E catalytic domain, FDH-coupled NADH fluorescence (FDH is formaldehyde dehydrogenase) | Potency, µM (highest dose often 57.1 µM), for the others: at the highest dose activity change, negative = inhibition, usual class: inhibitors | 1.6% of 230,000 active; active = well fitted inhibition curve with a large enough effect, not every such curve was filed as active; inconclusive = small, poorly fitted or top-dose-only effect, or another doubt; inactive = no such curve, though single readings can be large or run the other way;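 note: potency is the fitted concentration of half-maximal effect; 0% = wells with enzyme and -100% = buffer wells without enzyme; nearly all actives have a fitted effect of over 50% in size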
# Target sequence (B2RXH2 1-337 limits assumed): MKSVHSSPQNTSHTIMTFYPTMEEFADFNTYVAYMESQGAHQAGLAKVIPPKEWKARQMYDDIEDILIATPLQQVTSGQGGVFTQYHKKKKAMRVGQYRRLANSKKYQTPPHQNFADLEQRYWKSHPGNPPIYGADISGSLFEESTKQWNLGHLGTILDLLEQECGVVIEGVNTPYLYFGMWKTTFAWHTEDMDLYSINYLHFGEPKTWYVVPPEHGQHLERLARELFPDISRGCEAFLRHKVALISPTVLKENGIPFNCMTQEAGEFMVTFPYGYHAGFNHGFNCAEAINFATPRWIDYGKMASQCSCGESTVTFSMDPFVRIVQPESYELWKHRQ
# Coupling enz – counter-screen for Giardia aldolase inhibitors: coupling enzyme system; 0.67% of 290,000 active; coupling enzyme system counterscreen, AmpLite Red fluorescence; AID 2472; activity change, negative = inhibition, % at 58.2 µM, hits read low; in the data active = activity change below about -30%
#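 Fluorescence at 525 nm excitation and 598 nm emission measured inhibition of the coupled detection system without aldolase. Compounds (at 57.5 uM final) were preincubated 10 min at room temperature with coupling enzyme reagent before a 20 min substrate/AmpLite Red step.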
# Tau fibril FP – tau fibrillization inhibition (FP) | P10636 | K18 P301L tau heparin fibrillization, Alexa594 FP, 6 h | Potency, µM (doses to about 57.7 µM), without a hit: top-dose activity, negative = inhibition, usual class: inhibitors | 0.39% of 280,000 active; note: potency is the fitted concentration of half-maximal effect; nearly all actives have a fitted effect of over 55% in size
# Target sequence (P10636 561-689 P618L limits assumed): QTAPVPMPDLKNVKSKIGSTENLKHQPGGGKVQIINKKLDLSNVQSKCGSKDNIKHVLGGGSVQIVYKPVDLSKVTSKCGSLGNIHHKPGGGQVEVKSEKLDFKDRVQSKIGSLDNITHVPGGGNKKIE
#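 Read-out: fluorescence polarization of Alexa 594-labeled tau (0.24 uM), 555 nm excitation, 632 nm emission. Mixtures held 15 uM unlabeled K18 P301L, compound and 20 uM heparin, pH 7 acetate buffer, incubated 6 hr at 37 C.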
# Tau ThT inhib – tau fibrillization inhibition (ThT binding); 2.1% of 270,000 active; recombinant tau K18 P301L, heparin-induced fibrillization, ThT fluorescence; P10636; AID 1460; Potency, µM (top dose mostly 57.4 µM), inactives show at the top dose activity, negative = inhibition, actives largely listed as inhibitors; note: potency is the fitted concentration of half-maximal effect; nearly all actives have a fitted effect of over 55% in size
#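 Aggregation was driven by heparin (20 uM final) acting on recombinant tau […] bearing P301L in 100 mM sodium acetate pH 7; fibrils were detected with Thioflavin T.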
# Tau fluor counter – counter-screen for tau fibril formation inhibitors; tau K18 P301L (four-repeat tau fragment) Alexa594 fluorescence, heparin fibrillization; Potency, µM (doses to about 57.7 µM), without a hit: at the top dose activity change, negative = decrease; 0.93% of 280,000 active; note: potency is the fitted concentration of half-maximal effect; nearly all actives have a fitted effect of over 55% in size
#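 Human K18 P301L tau (15 uM unlabeled plus 0.24 uM Alexa 594-labeled, final) in 100 mM sodium acetate pH 7 was mixed with compound and 20 uM heparin and incubated 6 hr at 37 C.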
# Numbers without * were called inactive; i = inactive; ? = inconclusive; nt = no result shown; [ ] = dose if it differs, or a comment. Shown are actives, neighbours in structure and some others; about 5.3% of the full set was active somewhere. Unless noted, calls come from the whole dose curve; as a rule, active = well fitted curve in the direction sought with a large enough effect; inconclusive = small, poorly fitted or top-dose-only effect, or another doubt; inactive = no such curve, though single readings can be large; an effect the other way counts as inactive or inconclusive. Unless noted, % is set by controls: 0 for no effect and ±100 for the full control effect.
SMILES,Sfp inh,JMJD2E inh,Coupling enz,Tau fibril FP,Tau ThT inhib,Tau fluor counter
COc1cc(/C=C(\C#N)c2nc3ccccc3s2)cc([N+](=O)[O-])c1O,-29%,-27%,-2,-3%,1.4µM*,16µM*[quencher]
CN(C)S(=O)(=O)c1cccc(-c2csc(N/N=C/c3ccco3)n2)c1,14µM*,-24%,-2,?,?,?
COCCCNC(=O)c1cc2cc(Br)ccc2oc1=O,14%,5%,0,-3%,1%,3%
COCCn1c(-c2ccc(NC(C)=O)cc2)nc2c1c(=O)[nH]c(=O)n2CC(C)C,2%,nt,-2,nt,nt,nt
COc1cc(/C=N/n2c(-c3cc(C)[nH]n3)n[nH]c2=S)cc(OC)c1OC,32µM*,-10%,2,-4%,-18%,-9%
COc1ccc2c(c1)C(C)=CC(C)(C)N2C(=O)CN1C(=O)CCC1=O,6%,3%,1,-6%,-5%,-3%
COc1ccc(-c2ccc(-c3cc(=O)oc4cc(OC)c(OC)c(OC)c34)cc2)cc1OC,-15%,nt,0,10%,-14%,-20%
Cc1ccc(S(=O)(=O)N(C)c2cccc3cccnc23)cc1,10%,nt,2,nt,nt,nt
COCCCn1c(Cc2csc(Nc3cccc(Cl)c3)n2)nnc1SCC(=O)OC,25µM*,-5%,-7,4%,-11%,-16%
CCC(=O)N1CCc2cc(Br)cc(S(=O)(=O)CCC(=O)NCc3ccc(F)cc3)c21,nt,nt,nt,-2%,-10%,-14%
COc1cc(/C=N/NC(=O)c2ccncc2)ccc1OCCN1CCCCC1,13%,4%,2,1%,-1%,6%
Cc1cc(C)cc(-n2c(SCC(=O)N3CCC(C)CC3)nc3c([nH]c4ccccc43)c2=O)c1,nt,nt,nt,-5%,3%,1%
Nc1cccc(Oc2ccc([N+](=O)[O-])cc2)c1,16%,2%,-1,0%,-1%,-5%
CCC[n+]1c(C)sc2c(OC)ccc(OC)c21,4µM*,?,-1,32µM*,35µM*,-20%
CCCCOc1ccc(C(=O)Nc2ccc3c(c2)N(C(C)=O)CCC3)cc1,nt,nt,nt,-1%,-7%,-9%
Cc1cc(C(=O)N/N=C/c2ccc(Cl)c([N+](=O)[O-])c2)c(C)n1-c1ccc(F)cc1,-23%,22µM*,7,2%,?,?
CC(C)(C)OC(=O)N1CCC(c2c(C(=O)NCCN3CCCC3)cnn2-c2ccc(Cl)cc2)CC1,nt,nt,nt,3%,2%,-1%
CCCCCCCCCCCCCCCC[N+](C)(C)Cc1ccccc1,45µM*,nt,nt,nt,nt,nt
O=c1c2oc3ccccc3c2[nH]c(=S)n1-c1ccc(F)cc1,79µM*,-24%,-2,-5%,-17%,-15%
COc1ccc(Nc2cc(C(=O)NCCc3ccccc3)c3ccccc3n2)cc1OC,nt,nt,nt,3%,-4%,?
C(=N\c1c(-c2ccccc2)nc2n1CCS2)/c1ccccc1,9%,-13%,5,?,22µM*,?
COc1cc(OC)c(NC(=O)N2CCOCC2)cc1Cl,15%,nt,0,nt,nt,nt
O=C1CN(CC(=O)N2CCCCC2)c2ccccc2O1,-4%,-9%,-17,?,28µM*,?
CCOC(=O)CC(=O)CSc1nc(-c2cccnc2)ccc1C#N,9%,i,2,7%,?,-17%
S=c1[nH]nc(-c2n[nH]c3c2CCC3)n1/N=C/C=C/c1ccco1,11µM*,28µM*,0,?,22µM*,-24%
Cc1ccc(-c2nn(-c3ccc(F)cc3)c3c2cnc2cc(F)c(F)cc23)cc1,nt,nt,nt,-8%,-2%,-5%
CCn1cc(C(=O)NC2CCCCC2)c(=O)c2cc(S(=O)(=O)N(C)C)ccc21,-1%,-3%,6,-4%,14%,13%
CN(C)c1ccc(N2C(=O)CC(Sc3ccccc3C(=O)O)C2=O)cc1 (centres undefined),45µM*,0%,9,1%,?,-22%
